In PMC12529666, “Dysregulation of AGO2-miRNA dynamics underlies the AGO2-associated Lessel–Kreienkamp syndrome” one finds binding signal data, which are given here for 21 molecules.

Experiment in all cases: RNA Bind-n-Seq (nitrocellulose filter binding and sequencing); miR-122 guide loaded in AGO2; 60 min incubation; 30 mM Tris pH 8.0, 100 mM potassium acetate, 2 mM magnesium acetate, 0.5 mM TCEP, 0.005% NP-40, 0.01 mg/ml yeast tRNA; 3 nM AGO2-miR-122, 100 nM RNA library; 60; high values mean tight binding
Common to all, as to conditions: protein: recombinant; tags: His6 (N-terminal, pFastBac HTA)

Experiment [1] deals with AGO2 WT (phosphosite mutant background) (Homo sapiens, UniProt Q9UKV8 1-859, S387D;S824A;S828D;S831D;S834A). A digest of the protocol: (§1)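 His-tagged AGO2 was expressed in Sf9 insect cells by baculovirus, loaded with a synthetic guide RNA, and purified by Ni-NTA and a biotinylated capture oligo. Bound RNA was extracted, reverse-transcribed, barcode-amplified and Illumina-sequenced. Fold enrichment is each sequence's read fraction divided by its input-library read fraction.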
Chain of AGO2 WT (phosphosite mutant background) (Q9UKV8 whole entry S387D/S824A/S828D/S831D/S834A): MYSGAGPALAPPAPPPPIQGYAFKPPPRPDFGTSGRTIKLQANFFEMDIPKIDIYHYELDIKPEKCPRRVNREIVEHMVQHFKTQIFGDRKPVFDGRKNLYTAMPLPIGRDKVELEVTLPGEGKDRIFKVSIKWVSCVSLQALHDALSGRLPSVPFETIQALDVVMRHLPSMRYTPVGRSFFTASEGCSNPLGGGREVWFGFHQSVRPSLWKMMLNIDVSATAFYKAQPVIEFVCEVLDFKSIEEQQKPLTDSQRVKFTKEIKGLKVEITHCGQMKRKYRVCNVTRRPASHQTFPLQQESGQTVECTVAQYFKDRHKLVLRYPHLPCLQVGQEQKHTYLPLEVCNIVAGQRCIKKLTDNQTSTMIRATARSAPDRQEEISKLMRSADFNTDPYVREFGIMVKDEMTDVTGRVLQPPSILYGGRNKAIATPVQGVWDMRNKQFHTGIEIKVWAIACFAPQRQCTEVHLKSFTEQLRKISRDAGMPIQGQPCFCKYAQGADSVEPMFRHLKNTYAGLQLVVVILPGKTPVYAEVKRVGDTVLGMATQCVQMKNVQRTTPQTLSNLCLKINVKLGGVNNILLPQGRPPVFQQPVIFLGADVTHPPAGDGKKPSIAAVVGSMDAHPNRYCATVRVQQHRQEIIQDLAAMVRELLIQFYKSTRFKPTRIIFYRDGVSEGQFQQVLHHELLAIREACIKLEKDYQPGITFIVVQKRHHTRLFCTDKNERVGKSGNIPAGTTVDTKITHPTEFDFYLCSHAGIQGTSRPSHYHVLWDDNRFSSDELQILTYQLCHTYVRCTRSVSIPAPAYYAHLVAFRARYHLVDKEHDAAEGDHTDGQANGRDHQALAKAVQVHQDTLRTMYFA

A further experiment addresses AGO2 L192P (Homo sapiens, UniProt Q9UKV8 1-859, L192P;S387D;S824A;S828D;S831D;S834A). A digest of the protocol: as §1
The target of a further experiment is AGO2 A367P (Homo sapiens, UniProt Q9UKV8 1-859, A367P;S387D;S824A;S828D;S831D;S834A). Summed up: as §1
Chain of AGO2 A367P (Q9UKV8 whole entry A367P/S387D/S824A/S828D/S831D/S834A): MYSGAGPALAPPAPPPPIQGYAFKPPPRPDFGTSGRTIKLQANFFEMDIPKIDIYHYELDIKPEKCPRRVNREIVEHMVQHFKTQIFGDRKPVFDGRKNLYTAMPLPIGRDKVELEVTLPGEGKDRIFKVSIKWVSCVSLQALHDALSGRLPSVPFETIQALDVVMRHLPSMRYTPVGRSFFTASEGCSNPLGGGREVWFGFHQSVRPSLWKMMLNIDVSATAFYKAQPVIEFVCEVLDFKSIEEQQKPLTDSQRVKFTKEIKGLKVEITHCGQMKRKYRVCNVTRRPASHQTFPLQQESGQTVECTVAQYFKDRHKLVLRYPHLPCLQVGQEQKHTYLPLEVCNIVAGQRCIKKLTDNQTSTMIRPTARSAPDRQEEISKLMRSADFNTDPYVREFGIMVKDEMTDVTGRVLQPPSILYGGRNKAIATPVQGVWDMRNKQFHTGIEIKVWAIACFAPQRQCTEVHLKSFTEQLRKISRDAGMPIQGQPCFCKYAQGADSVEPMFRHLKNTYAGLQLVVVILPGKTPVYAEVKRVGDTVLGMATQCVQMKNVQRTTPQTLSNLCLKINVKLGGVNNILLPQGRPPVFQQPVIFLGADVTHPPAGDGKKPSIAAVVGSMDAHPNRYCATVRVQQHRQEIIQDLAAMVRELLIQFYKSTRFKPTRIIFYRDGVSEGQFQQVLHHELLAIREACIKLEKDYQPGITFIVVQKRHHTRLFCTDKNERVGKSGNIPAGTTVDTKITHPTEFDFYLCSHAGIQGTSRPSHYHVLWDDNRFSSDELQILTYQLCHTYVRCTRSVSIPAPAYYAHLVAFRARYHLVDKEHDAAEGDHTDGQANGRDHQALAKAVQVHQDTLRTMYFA
A further experiment concerns the target AGO2 T357M (Homo sapiens, UniProt Q9UKV8 1-859, T357M;S387D;S824A;S828D;S831D;S834A). Summed up:
as §1

A further experiment has as its target AGO2 F182del (Homo sapiens, UniProt Q9UKV8 1-859, S387D;S824A;S828D;S831D;S834A;del182-182). Summed up:
as §1

Positions count from the first letter of the chain named.

Chain of AGO2 F182del (Q9UKV8 other isoform, or with tags, fused parts or gaps S387D;S824A;S828D;S831D;S834A;del182-182): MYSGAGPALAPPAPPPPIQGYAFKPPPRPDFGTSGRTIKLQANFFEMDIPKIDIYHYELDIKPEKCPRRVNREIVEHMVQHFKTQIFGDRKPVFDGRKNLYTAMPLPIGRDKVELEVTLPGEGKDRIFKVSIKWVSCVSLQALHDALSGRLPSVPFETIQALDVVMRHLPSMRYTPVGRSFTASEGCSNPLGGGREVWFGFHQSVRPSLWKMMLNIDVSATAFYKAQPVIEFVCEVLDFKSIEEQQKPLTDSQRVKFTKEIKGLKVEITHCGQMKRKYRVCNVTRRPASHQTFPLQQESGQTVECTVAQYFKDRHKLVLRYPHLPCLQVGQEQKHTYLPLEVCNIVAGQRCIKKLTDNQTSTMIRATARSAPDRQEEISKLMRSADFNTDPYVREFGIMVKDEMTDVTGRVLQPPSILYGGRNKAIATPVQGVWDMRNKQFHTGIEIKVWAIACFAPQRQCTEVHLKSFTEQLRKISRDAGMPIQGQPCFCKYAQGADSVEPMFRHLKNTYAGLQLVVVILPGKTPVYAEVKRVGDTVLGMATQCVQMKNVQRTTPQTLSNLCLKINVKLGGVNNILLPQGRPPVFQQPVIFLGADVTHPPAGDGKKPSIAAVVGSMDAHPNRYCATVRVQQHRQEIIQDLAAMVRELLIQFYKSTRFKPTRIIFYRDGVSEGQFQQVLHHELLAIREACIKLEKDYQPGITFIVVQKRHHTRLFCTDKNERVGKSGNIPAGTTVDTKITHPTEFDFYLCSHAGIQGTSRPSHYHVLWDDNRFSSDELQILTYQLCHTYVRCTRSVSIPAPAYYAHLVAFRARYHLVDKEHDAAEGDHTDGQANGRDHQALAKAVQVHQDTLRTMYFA
Chain of AGO2 L192P (Q9UKV8 whole entry L192P/S387D/S824A/S828D/S831D/S834A): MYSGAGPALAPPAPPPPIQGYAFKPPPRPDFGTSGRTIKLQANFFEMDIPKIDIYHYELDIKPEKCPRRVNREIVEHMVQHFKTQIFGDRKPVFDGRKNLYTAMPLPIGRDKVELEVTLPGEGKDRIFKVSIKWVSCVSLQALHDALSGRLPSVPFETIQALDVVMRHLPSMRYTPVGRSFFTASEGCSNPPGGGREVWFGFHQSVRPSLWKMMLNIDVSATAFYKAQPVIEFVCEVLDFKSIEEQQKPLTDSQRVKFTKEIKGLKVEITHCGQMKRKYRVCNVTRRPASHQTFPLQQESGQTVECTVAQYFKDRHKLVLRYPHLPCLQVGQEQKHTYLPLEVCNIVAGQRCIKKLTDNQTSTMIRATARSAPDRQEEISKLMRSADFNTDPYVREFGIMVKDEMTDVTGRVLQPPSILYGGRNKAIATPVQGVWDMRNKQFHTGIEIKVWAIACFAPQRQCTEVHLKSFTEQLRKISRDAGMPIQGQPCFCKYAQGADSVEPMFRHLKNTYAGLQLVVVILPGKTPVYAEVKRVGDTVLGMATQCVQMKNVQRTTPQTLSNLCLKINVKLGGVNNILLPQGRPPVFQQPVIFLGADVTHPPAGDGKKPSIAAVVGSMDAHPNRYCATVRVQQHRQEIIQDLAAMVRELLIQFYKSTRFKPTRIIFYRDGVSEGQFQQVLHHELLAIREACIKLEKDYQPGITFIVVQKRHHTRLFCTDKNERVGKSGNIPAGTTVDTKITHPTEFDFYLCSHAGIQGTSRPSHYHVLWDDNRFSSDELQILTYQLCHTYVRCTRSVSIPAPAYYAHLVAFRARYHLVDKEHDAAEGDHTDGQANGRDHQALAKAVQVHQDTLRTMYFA
Chain of AGO2 T357M (Q9UKV8 whole entry T357M/S387D/S824A/S828D/S831D/S834A): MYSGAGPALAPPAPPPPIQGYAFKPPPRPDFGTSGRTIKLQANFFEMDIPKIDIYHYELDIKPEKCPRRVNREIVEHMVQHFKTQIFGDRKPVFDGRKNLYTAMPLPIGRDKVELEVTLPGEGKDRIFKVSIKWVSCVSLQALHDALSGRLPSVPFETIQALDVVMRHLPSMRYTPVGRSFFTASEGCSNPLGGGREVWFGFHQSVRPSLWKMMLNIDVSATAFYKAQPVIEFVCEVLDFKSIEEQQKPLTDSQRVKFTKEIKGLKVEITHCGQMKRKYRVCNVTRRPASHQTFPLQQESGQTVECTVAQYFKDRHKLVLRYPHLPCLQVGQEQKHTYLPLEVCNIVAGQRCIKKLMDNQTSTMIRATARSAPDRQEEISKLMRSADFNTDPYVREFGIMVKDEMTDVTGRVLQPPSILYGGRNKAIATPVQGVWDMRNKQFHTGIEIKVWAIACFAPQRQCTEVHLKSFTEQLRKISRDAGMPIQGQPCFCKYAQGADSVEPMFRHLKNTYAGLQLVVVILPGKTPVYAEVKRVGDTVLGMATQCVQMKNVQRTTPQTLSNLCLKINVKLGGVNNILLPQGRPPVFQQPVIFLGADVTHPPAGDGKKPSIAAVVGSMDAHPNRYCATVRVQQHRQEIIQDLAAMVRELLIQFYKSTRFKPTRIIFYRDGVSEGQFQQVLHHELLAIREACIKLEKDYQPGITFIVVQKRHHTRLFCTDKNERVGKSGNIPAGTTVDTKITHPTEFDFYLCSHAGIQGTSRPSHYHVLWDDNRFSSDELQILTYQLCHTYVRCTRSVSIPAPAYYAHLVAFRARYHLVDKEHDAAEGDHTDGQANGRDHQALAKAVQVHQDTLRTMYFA

B1: ACGTCTTA (ssRNA)
RNA 1: GAGUUCUACAGUCCGACGAUCCCAACACGUCUUACACCUGGAAUUCUCGGGUGCCAA
RNA 2: UGGAGUGUGACAAUGGUGUUUG
DNA 1: GATCGTCGGACTGTAGAACTC
DNA 2: TTGGCACCCGAGAATTCCA
modifications: constant regions annealed to DNA blockers; guide miR-122 5' phosphate
Turning to B1, the binding signal was 0.13 fold enrichment over input in experiment [1]; 0.525 fold enrichment over input with AGO2 L192P; 0.269 fold enrichment over input in the experiment with AGO2 A367P; 0.643 fold enrichment over input in the experiment with AGO2 T357M; 0.333 fold enrichment over input in the experiment with AGO2 F182del.

B2: ATATTCTA (ssRNA)
RNA 1: B1 RNA 1 with C28U, G29A, C31U, U32C
RNA 2: UGGAGUGUGACAAUGGUGUUUG
DNA 1: GATCGTCGGACTGTAGAACTC
DNA 2: TTGGCACCCGAGAATTCCA
modifications: constant regions annealed to DNA blockers; guide miR-122 5' phosphate
As for B2, the binding signal with AGO2 L192P was 0.453 fold enrichment over input; in the experiment with AGO2 A367P, 0.18 fold enrichment over input; with AGO2 T357M, 0.631 fold enrichment over input.

B3: ACACCTTG (ssRNA)
RNA 1: B1 RNA 1 with G29A, U30C, A34G
RNA 2: UGGAGUGUGACAAUGGUGUUUG
DNA 1: GATCGTCGGACTGTAGAACTC
DNA 2: TTGGCACCCGAGAATTCCA
modifications: constant regions annealed to DNA blockers; guide miR-122 5' phosphate
With B3, the binding signal with AGO2 L192P is 0.422 fold enrichment over input; in the experiment with AGO2 A367P, 0.169 fold enrichment over input; with AGO2 T357M it was 0.452 fold enrichment over input; with AGO2 F182del, 0.318 fold enrichment over input.

B4: ATATCCCA (ssRNA)
RNA 1: B1 RNA 1 with C28U, G29A, U32C, U33C
RNA 2: UGGAGUGUGACAAUGGUGUUUG
DNA 1: GATCGTCGGACTGTAGAACTC
DNA 2: TTGGCACCCGAGAATTCCA
modifications: constant regions annealed to DNA blockers; guide miR-122 5' phosphate
B4: the binding signal with AGO2 L192P is 0.464 fold enrichment over input; with AGO2 A367P it was 0.195 fold enrichment over input; with AGO2 T357M it was 0.568 fold enrichment over input; with AGO2 F182del it was 0.249 fold enrichment over input.

B5: GCGCCCCA (ssRNA)
RNA 1: B1 RNA 1 with A27G, U30C, U32C, U33C
RNA 2: UGGAGUGUGACAAUGGUGUUUG
DNA 1: GATCGTCGGACTGTAGAACTC
DNA 2: TTGGCACCCGAGAATTCCA
modifications: constant regions annealed to DNA blockers; guide miR-122 5' phosphate
As for B5, the binding signal in the experiment with AGO2 L192P was 0.498 fold enrichment over input; with AGO2 A367P, 0.192 fold enrichment over input; in the experiment with AGO2 T357M, 0.741 fold enrichment over input.

B6: GCGCCCTA (ssRNA)
RNA 1: B1 RNA 1 with A27G, U30C, U32C
RNA 2: UGGAGUGUGACAAUGGUGUUUG
DNA 1: GATCGTCGGACTGTAGAACTC
DNA 2: TTGGCACCCGAGAATTCCA
modifications: constant regions annealed to DNA blockers; guide miR-122 5' phosphate
B6: the binding signal was 0.492 fold enrichment over input with AGO2 L192P, 0.195 fold enrichment over input with AGO2 A367P and 0.721 fold enrichment over input with AGO2 T357M.

B7: GTGTCTTA (ssRNA)
RNA 1: B1 RNA 1 with A27G, C28U
RNA 2: UGGAGUGUGACAAUGGUGUUUG
DNA 1: GATCGTCGGACTGTAGAACTC
DNA 2: TTGGCACCCGAGAATTCCA
modifications: constant regions annealed to DNA blockers; guide miR-122 5' phosphate
Turning to B7, the binding signal in the experiment with AGO2 L192P was 0.461 fold enrichment over input; in the experiment with AGO2 A367P, 0.173 fold enrichment over input; in the experiment with AGO2 T357M it was 0.599 fold enrichment over input.

B8: ATGTCCTA (ssRNA)
RNA 1: B1 RNA 1 with C28U, U32C
RNA 2: UGGAGUGUGACAAUGGUGUUUG
DNA 1: GATCGTCGGACTGTAGAACTC
DNA 2: TTGGCACCCGAGAATTCCA
modifications: constant regions annealed to DNA blockers; guide miR-122 5' phosphate
For B8, the binding signal with AGO2 L192P was 0.506 fold enrichment over input; with AGO2 A367P, 0.238 fold enrichment over input; in the experiment with AGO2 T357M it was 0.592 fold enrichment over input; in the experiment with AGO2 F182del, 0.262 fold enrichment over input.

B9: ATGCCCCA (ssRNA)
RNA 1: B1 RNA 1 with C28U, U30C, U32C, U33C
RNA 2: UGGAGUGUGACAAUGGUGUUUG
DNA 1: GATCGTCGGACTGTAGAACTC
DNA 2: TTGGCACCCGAGAATTCCA
modifications: constant regions annealed to DNA blockers; guide miR-122 5' phosphate
Regarding B9, the binding signal in the experiment with AGO2 L192P was 0.494 fold enrichment over input; in the experiment with AGO2 A367P it was 0.191 fold enrichment over input; in the experiment with AGO2 T357M, 0.652 fold enrichment over input; with AGO2 F182del, 0.191 fold enrichment over input.

B10: ACGCCCTA (ssRNA)
RNA 1: B1 RNA 1 with U30C, U32C
RNA 2: UGGAGUGUGACAAUGGUGUUUG
DNA 1: GATCGTCGGACTGTAGAACTC
DNA 2: TTGGCACCCGAGAATTCCA
modifications: constant regions annealed to DNA blockers; guide miR-122 5' phosphate
For B10, the binding signal with AGO2 L192P was 0.505 fold enrichment over input; in the experiment with AGO2 A367P, 0.194 fold enrichment over input; with AGO2 T357M, 0.681 fold enrichment over input.

B11: GTATTCCG (ssRNA)
RNA 1: B1 RNA 1 with A27G, C28U, G29A, C31U, U32C, U33C, A34G
RNA 2: UGGAGUGUGACAAUGGUGUUUG
DNA 1: GATCGTCGGACTGTAGAACTC
DNA 2: TTGGCACCCGAGAATTCCA
modifications: constant regions annealed to DNA blockers; guide miR-122 5' phosphate
Turning to B11, the binding signal with AGO2 L192P was 0.43 fold enrichment over input; with AGO2 A367P, 0.158 fold enrichment over input; with AGO2 T357M, 0.624 fold enrichment over input.

B12: GCGCTCTA (ssRNA)
RNA 1: B1 RNA 1 with A27G, U30C, C31U, U32C
RNA 2: UGGAGUGUGACAAUGGUGUUUG
DNA 1: GATCGTCGGACTGTAGAACTC
DNA 2: TTGGCACCCGAGAATTCCA
modifications: constant regions annealed to DNA blockers; guide miR-122 5' phosphate
For the molecule B12, the binding signal in the experiment with AGO2 L192P was 0.459 fold enrichment over input; with AGO2 A367P, 0.19 fold enrichment over input; in the experiment with AGO2 T357M, 0.635 fold enrichment over input.

B13: GCGCTTCA (ssRNA)
RNA 1: B1 RNA 1 with A27G, U30C, C31U, U33C
RNA 2: UGGAGUGUGACAAUGGUGUUUG
DNA 1: GATCGTCGGACTGTAGAACTC
DNA 2: TTGGCACCCGAGAATTCCA
modifications: constant regions annealed to DNA blockers; guide miR-122 5' phosphate
In the case of B13, the binding signal was 0.123 fold enrichment over input in experiment [1]; 0.498 fold enrichment over input in the experiment with AGO2 L192P; 0.238 fold enrichment over input with AGO2 A367P; 0.703 fold enrichment over input with AGO2 T357M; 0.289 fold enrichment over input with AGO2 F182del.

B14: ACATTCCG (ssRNA)
RNA 1: B1 RNA 1 with G29A, C31U, U32C, U33C, A34G
RNA 2: UGGAGUGUGACAAUGGUGUUUG
DNA 1: GATCGTCGGACTGTAGAACTC
DNA 2: TTGGCACCCGAGAATTCCA
modifications: constant regions annealed to DNA blockers; guide miR-122 5' phosphate
Consider B14, for which the binding signal in the experiment with AGO2 L192P is 0.382 fold enrichment over input; in the experiment with AGO2 A367P, 0.156 fold enrichment over input; in the experiment with AGO2 T357M, 0.428 fold enrichment over input; with AGO2 F182del, 0.178 fold enrichment over input.

B15: ATATCTTA (ssRNA)
RNA 1: B1 RNA 1 with C28U, G29A
RNA 2: UGGAGUGUGACAAUGGUGUUUG
DNA 1: GATCGTCGGACTGTAGAACTC
DNA 2: TTGGCACCCGAGAATTCCA
modifications: constant regions annealed to DNA blockers; guide miR-122 5' phosphate
Take B15: the binding signal in the experiment with AGO2 L192P is 0.456 fold enrichment over input; with AGO2 A367P, 0.179 fold enrichment over input; in the experiment with AGO2 T357M, 0.593 fold enrichment over input.

B16: ACGTCCTA (ssRNA)
RNA 1: B1 RNA 1 with U32C
RNA 2: UGGAGUGUGACAAUGGUGUUUG
DNA 1: GATCGTCGGACTGTAGAACTC
DNA 2: TTGGCACCCGAGAATTCCA
modifications: constant regions annealed to DNA blockers; guide miR-122 5' phosphate
Regarding B16, the binding signal is 0.475 fold enrichment over input with AGO2 L192P, 0.205 fold enrichment over input in the experiment with AGO2 A367P, 0.603 fold enrichment over input with AGO2 T357M and 0.187 fold enrichment over input with AGO2 F182del.

B17: ACGCTCTA (ssRNA)
RNA 1: B1 RNA 1 with U30C, C31U, U32C
RNA 2: UGGAGUGUGACAAUGGUGUUUG
DNA 1: GATCGTCGGACTGTAGAACTC
DNA 2: TTGGCACCCGAGAATTCCA
modifications: constant regions annealed to DNA blockers; guide miR-122 5' phosphate
For the molecule B17, the binding signal is 0.429 fold enrichment over input with AGO2 L192P, 0.173 fold enrichment over input with AGO2 A367P and 0.54 fold enrichment over input with AGO2 T357M.

B18: ACGCCTTA (ssRNA)
RNA 1: B1 RNA 1 with U30C
RNA 2: UGGAGUGUGACAAUGGUGUUUG
DNA 1: GATCGTCGGACTGTAGAACTC
DNA 2: TTGGCACCCGAGAATTCCA
modifications: constant regions annealed to DNA blockers; guide miR-122 5' phosphate
B18: the binding signal was 0.493 fold enrichment over input with AGO2 L192P, 0.221 fold enrichment over input with AGO2 A367P, 0.625 fold enrichment over input with AGO2 T357M and 0.246 fold enrichment over input in the experiment with AGO2 F182del.

B19: GCGTTCCA (ssRNA)
RNA 1: B1 RNA 1 with A27G, C31U, U32C, U33C
RNA 2: UGGAGUGUGACAAUGGUGUUUG
DNA 1: GATCGTCGGACTGTAGAACTC
DNA 2: TTGGCACCCGAGAATTCCA
modifications: constant regions annealed to DNA blockers; guide miR-122 5' phosphate
B19: the binding signal with AGO2 L192P is 0.477 fold enrichment over input; with AGO2 A367P it was 0.187 fold enrichment over input; in the experiment with AGO2 T357M, 0.592 fold enrichment over input; with AGO2 F182del, 0.161 fold enrichment over input.

B20: GCATTCTA (ssRNA)
RNA 1: B1 RNA 1 with A27G, G29A, C31U, U32C
RNA 2: UGGAGUGUGACAAUGGUGUUUG
DNA 1: GATCGTCGGACTGTAGAACTC
DNA 2: TTGGCACCCGAGAATTCCA
modifications: constant regions annealed to DNA blockers; guide miR-122 5' phosphate
Regarding B20, the binding signal with AGO2 L192P was 0.45 fold enrichment over input; in the experiment with AGO2 A367P, 0.181 fold enrichment over input; with AGO2 T357M it was 0.63 fold enrichment over input.

B21: ACGTTTTA (ssRNA)
RNA 1: B1 RNA 1 with C31U
RNA 2: UGGAGUGUGACAAUGGUGUUUG
DNA 1: GATCGTCGGACTGTAGAACTC
DNA 2: TTGGCACCCGAGAATTCCA
modifications: constant regions annealed to DNA blockers; guide miR-122 5' phosphate
Consider B21, for which the binding signal in the experiment with AGO2 L192P is 0.447 fold enrichment over input; with AGO2 A367P, 0.21 fold enrichment over input; in the experiment with AGO2 T357M, 0.571 fold enrichment over input; with AGO2 F182del, 0.204 fold enrichment over input.
